Reference: PubChem BioAssay (NCATS)
Records with an inconclusive call do not appear. Activity calls are given as the source filed them. Calls follow the shape of the dose curve; as a rule, active = well fitted activation curve with a large enough effect; inconclusive = small, poorly fitted or top-dose-only effect; inactive = no such curve, though single readings can be large or run the other way.

The molecules below were run against Rap guanine nucleotide exchange factor 4 (Homo sapiens) (UniProt Q8WZA2) (assay: Confirmatory qHTS for agonist of cAMP-regulated guanine nucleotide exchange factor 4 (EPAC2) (AID 1645884;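 also: nucleotide exchange releases bodipy-GDP from Rap1 and this lowers its fluorescence; nearly all actives have a fitted effect of over 65% in size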)). Details: EPAC2 GEF activity, Rap1B-BODIPY-GDP fluorescence; series mostly up to 154 µM.
Rap guanine nucleotide exchange factor 4 (Homo sapiens), sequence (Q8WZA2 whole entry, looked up): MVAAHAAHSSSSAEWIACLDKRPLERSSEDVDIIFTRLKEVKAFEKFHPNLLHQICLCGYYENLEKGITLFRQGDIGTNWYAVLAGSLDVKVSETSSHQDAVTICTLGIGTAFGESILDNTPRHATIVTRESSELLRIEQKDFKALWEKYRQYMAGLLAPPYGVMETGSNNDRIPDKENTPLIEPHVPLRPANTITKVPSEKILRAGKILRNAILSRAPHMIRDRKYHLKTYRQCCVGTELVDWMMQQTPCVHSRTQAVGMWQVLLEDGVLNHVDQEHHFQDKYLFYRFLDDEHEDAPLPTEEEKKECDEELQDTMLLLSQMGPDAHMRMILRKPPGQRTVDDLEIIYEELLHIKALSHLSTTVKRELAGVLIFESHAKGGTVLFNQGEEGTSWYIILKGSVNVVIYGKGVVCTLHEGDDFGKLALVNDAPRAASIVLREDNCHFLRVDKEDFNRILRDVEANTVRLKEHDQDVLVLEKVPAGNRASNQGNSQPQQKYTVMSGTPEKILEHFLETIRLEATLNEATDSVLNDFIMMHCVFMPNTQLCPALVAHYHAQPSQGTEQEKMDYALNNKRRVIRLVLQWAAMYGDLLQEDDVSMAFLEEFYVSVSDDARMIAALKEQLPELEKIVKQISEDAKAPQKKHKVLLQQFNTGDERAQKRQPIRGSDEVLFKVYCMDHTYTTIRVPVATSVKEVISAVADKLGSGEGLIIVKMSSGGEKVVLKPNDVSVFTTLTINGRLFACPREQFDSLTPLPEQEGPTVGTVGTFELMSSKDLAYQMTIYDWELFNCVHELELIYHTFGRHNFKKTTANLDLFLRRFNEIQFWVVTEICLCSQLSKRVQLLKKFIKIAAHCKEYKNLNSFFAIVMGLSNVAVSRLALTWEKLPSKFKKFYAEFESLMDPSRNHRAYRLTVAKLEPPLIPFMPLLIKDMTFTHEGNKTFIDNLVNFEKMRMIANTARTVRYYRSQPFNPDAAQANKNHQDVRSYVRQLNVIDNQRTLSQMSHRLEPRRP
% is scaled to controls: 0 for no effect and ±100 for the full control effect.

Potency, inactive:
COc1cn(-c2ccccc2)nc1C(=O)Nc1ccc(C)cc1Cl
Cc1cccc(Nc2nnc(SC/C(O)=C(\C#N)c3nc4ccccc4[nH]3)s2)c1
COc1ccc(-n2c(NC(=O)c3ccco3)c(C#N)c3nc4ccccc4nc32)cc1
COc1ccc(OC)c(CNC(=O)CCCc2cn(C)c3ccccc23)c1
N#CCCN(CCC#N)S(=O)(=O)c1ccc(C(=O)Nc2nnc(C3=COCCO3)o2)cc1
O=C1C(Cl)=C(NCCc2ccccc2)C(=O)c2ccccc21
Oc1c(Br)cc(Br)cc1CNc1cccc2cccnc12
Cc1ccc(-c2nc3c(c(=O)[nH]c(=O)n3Cc3ccccc3)n2C)o1
O=C(Nc1c(-c2ccc3c(c2)OCO3)[nH][nH]c1=O)c1ccccc1
Cc1cccc(Cn2c(COc3ccccc3)nc3ccccc32)c1
CCN(CCCNC(=O)c1cc2cc3ccc(OC)cc3nc2s1)c1cccc(C)c1
CCc1nc(Oc2cccc(F)c2)c2oc3ccccc3c2n1
CC(c1nc2ccccc2n1Cc1ccccc1)n1c(-c2cnccn2)nc2ccccc21 (stereo not given)

activation, inactive:
CN(CCOc1ccc(Br)cc1)C(=O)CNC(=O)c1ccc2ccccc2c1 0.226% [at 17.1 µM, percent relative to cAMP agonist control]
Cc1ccc(C)c(N2CCN(C(=O)c3ccc4c(=O)n5c(nc4c3)CCCCC5)CC2)c1 5.24% [at 17.1 µM, percent relative to cAMP agonist control]
